# Screen size: about 310,000 compounds; about 14,000 (4.5%) showed an effect of 50% or more. Effects have a minus sign here. Many of the other results were omitted from the sample, so strong results are more common in it than they were.
# Molecular target: human ether-à-go-go-related gene (hERG) potassium channel (human, UniProt Q12809)
# Assay: primary screen, population patch clamp on CHO cells stably expressing hERG; higher = less effect of the substance
# 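Further: peak tail current of the secondary pulse compared with the same well before compound.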
# Sequence of human ether-à-go-go-related gene (hERG) potassium channel (Q12809 whole entry, looked up): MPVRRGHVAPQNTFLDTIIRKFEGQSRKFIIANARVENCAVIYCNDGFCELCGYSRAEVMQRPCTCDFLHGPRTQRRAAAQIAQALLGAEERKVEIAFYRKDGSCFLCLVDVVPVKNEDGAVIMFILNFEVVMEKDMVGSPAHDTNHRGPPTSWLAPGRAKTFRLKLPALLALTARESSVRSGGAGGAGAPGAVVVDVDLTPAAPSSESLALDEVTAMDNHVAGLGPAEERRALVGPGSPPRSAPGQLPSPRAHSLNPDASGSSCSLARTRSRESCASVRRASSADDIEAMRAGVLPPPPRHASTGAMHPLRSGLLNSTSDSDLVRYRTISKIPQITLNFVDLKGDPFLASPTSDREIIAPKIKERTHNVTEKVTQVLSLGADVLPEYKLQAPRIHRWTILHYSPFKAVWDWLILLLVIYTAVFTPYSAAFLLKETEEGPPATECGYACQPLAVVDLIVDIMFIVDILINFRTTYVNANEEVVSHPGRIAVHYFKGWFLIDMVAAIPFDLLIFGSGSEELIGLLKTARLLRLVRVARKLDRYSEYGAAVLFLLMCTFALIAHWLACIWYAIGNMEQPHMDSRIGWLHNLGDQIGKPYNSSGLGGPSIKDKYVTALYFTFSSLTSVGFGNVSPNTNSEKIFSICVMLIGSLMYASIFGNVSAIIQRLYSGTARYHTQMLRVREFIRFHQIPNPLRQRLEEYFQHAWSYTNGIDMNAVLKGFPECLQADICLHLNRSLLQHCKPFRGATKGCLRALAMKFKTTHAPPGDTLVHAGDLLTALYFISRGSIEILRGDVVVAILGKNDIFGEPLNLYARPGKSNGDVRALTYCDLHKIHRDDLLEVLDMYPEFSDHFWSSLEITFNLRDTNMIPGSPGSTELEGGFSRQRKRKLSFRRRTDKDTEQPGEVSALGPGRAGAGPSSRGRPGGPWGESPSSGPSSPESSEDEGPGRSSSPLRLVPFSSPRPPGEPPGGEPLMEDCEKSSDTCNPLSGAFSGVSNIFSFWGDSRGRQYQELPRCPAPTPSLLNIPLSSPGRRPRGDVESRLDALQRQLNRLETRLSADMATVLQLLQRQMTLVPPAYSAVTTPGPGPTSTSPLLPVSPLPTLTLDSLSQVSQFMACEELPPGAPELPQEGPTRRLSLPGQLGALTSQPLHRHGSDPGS
row,SMILES,"hERG current change (%, negative = inhibition) at 10uM"
1,COP(=O)(CC(=O)O)c1ccccc1 (stereo not drawn),-5.99%
2,CC(C)CCN1CCN(Cc2ccon2)CC1CCO (stereo not drawn),4.53%
3,O=C(c1ccc(Cl)c(S(=O)(=O)NCc2ccco2)c1)N1CCN(c2ccc(F)cc2)CC1,-70.3%
4,COc1cc(/C=N/Nc2nc(Nc3ccccc3)nc(N3CCOCC3)n2)ccc1OC(=O)c1ccco1,13.6%
5,Cn1c2c(c(=O)n(C)c1=O)C(CC(=O)Nc1ccccc1)C(=O)N2 (stereo not drawn),2.49%
6,CCOC(=O)c1c(CSc2ccc(CC)cc2)oc2ccc(O)c(CN(C)C)c12.Cl,-55.3%
7,CCNC(=O)C12CCC(C)(c3nc4cc(C)c(C)cc4nc31)C2(C)C (stereo not drawn),33.5%
8,COc1cccc(C(C(=O)NC2CCCC2)N(C(=O)c2ccco2)c2cccc(C(C)=O)c2)c1OC (stereo not drawn),13.9%
9,COc1cc(C2c3[nH]c4ccccc4c3CCN2Cc2cn(C)nc2C)ccc1F (stereo not drawn),1.02%
10,CCc1cccc(NC(=O)COC(=O)C2CCN(c3ccc(C(F)(F)F)cn3)CC2)c1,-4.68%
11,CC(O)(CS(=O)(=O)Cc1ccccc1)C(=O)Nc1cccc(C(F)(F)F)c1 (stereo not drawn),1.72%
12,COc1ccc(OCC(=O)Nc2ccc3c(c2)nc(CCNC(C)=O)n3C)cc1,13.1%
13,CCOc1cc(/C=N/NC(=O)CN2CCCCC2)ccc1OCc1ccc(Cl)cc1,7.37%
14,O=C(NC(=S)N1CCN(c2ccc(Cl)cc2[N+](=O)[O-])CC1)c1ccco1,-68.4%
15,CN(CC(=O)Nc1ccccc1C(F)(F)F)C(=O)C1CCN(C(=O)c2ccc(Cl)cc2)CC1,-31.8%
16,CCOC(=O)C1CN(S(C)(=O)=O)c2cc(CC(=O)OC)ccc2O1 (stereo not drawn),1.78%
17,Cc1ccc(-c2cc(C(=O)NC3CCN(Cc4ccccc4)CC3)c3ccccc3n2)cc1,7.42%
18,CC(Oc1cccc(Cl)c1)C(=O)Nc1ccc(S(=O)(=O)NC2=NCCCCC2)cc1 (stereo not drawn),-22.5%
19,COC(=O)c1ccc(NC(=O)CSCc2ccccc2)cc1,-13.8%
20,COc1ccccc1CCNC(=O)c1cnn2c(C(F)F)cc(C)nc12,-33.6%
21,COc1cc(/C=C2/C(=N)N3OC(C)=CC3=NC2=O)ccc1OC(=O)c1ccco1,29.8%
22,COc1ccc(Cn2c(=O)oc3ccc(C)cc32)cc1,1.22%
23,CCc1nc(NCCN2CCOCC2)c2oc3ccccc3c2n1.Cl,-28.2%

row,SMILES,"hERG current change (%, negative = inhibition) at 10uM"
1,OCCN1CCN(c2nc(-c3ccccc3)c3cc(Br)ccc3n2)CC1,-47.7%
2,COc1ccc(OC)c(CN2CCN(C(=O)c3ccc(NS(=O)(=O)c4cccc([N+](=O)[O-])c4)cc3)CC2)c1,-70.6%
3,Fc1ccccc1CN1CCN(c2ccc(Cl)cc2)CC1,1.71%
4,O=C(C1=C[C@@H](c2coc3ccccc3c2=O)C[C@@H](OCCCCO)O1)N1CCN(Cc2ccc3c(c2)OCO3)CC1,-49.7%
5,Cc1cc(CSc2nc(C)cc(=O)[nH]2)c2ncccc2c1,-3.07%
6,CC(C)(C)OC(=O)NCCc1nnc(S(=O)(=O)Cc2ccc(Cl)cc2Cl)o1,-5.97%
7,O=C(/C=C/c1ccc([N+](=O)[O-])cc1)N1CCN(c2ccccc2F)CC1,-34.2%
8,CCc1c(C)sc(NC(=S)N2CCN(C(=O)C3CCCO3)CC2)c1C(=O)OC (stereo not drawn),-13%
9,CCOC(=O)/C=C1\SCC(=O)N1CC(=O)NC(C)c1ccccc1 (stereo not drawn),-15.2%
10,COc1ccc(/C=C/C(=O)O)cc1S(=O)(=O)NCC1CCCO1 (stereo not drawn),14.1%
11,OCC1(CCc2ccccc2)CCN(Cc2cnc(N3CCCC3)s2)CC1,-70.3%
12,CSc1ccccc1C(=O)NCCS(=O)(=O)N1CCN(c2ccc(F)cc2)CC1,-67.6%
13,CC1(C)CC(=O)C2=C(C1)OC(/N=C/N1CCOCC1)=C(C#N)C2c1ccccc1 (stereo not drawn),-11%
14,Fc1ccc(CSc2nnc(CN3CCOCC3)n2-c2ccccc2)c(Cl)c1,-24%
15,O=C(Cc1ccccc1)N1CCC(C(=O)N2CCN(c3ccc(F)cc3)CC2)CC1,-56.6%
16,CN1CCN(C(=O)Nc2ccccc2)CC1.O=C(O)C(=O)O,23.2%
17,O=C(NC(Cc1c[nH]c2ccccc12)C(=O)O)c1ccccc1 (stereo not drawn),1.22%
18,CCOc1ccc(OCC)c(NC(=O)C2CCN(c3ncccn3)CC2)c1,-30%
19,O=C(CN1CCc2ccccc2C1)Nc1ccc(OC(F)(F)F)cc1,-6.92%
20,COc1ccc(C(=O)C2CCCN(Cc3ccc4nonc4c3)C2)cc1F (stereo not drawn),-41.1%
21,C=CC[n+]1c(/C=C2\C=Cc3cc(C)ccc3N2CC)ccc2ccccc21.[Br-],-83.5%
22,CN(Cc1ccccc1)Cc1nc2c(c(=O)n(C)c(=O)n2C)n1Cc1ccc(Cl)cc1,-30.1%

# Source: paper PMC4336329 (PLoS ONE, 2015)
